Rows were chosen to be rich in hits. Some 11% of all compounds tested hit in one or more screens of this group.
NPSR antagonist – neuropeptide S receptor (human) antagonism, cAMP | Potency, µM (top dose mostly 38.3 µM), for the others: top-dose activity change, negative = inhibition, hits mostly inhibitors | Q6W5P4 | CHO-NPSR cells, cAMP TR-FRET, antagonist mode | 1% of 220,000 active; also: potency is read from the fitted curve at half-maximal effect; nearly all actives have a fitted effect of over 50% in size
ALDH1A1 block – inhibitors of human aldehyde dehydrogenase 1A1 | P00352 | Purified ALDH1A1, NADH fluorescence, propionaldehyde substrate | Potency, µM (series often up to 75.3 µM), for inactives: at the top dose activity, negative = inhibition, most hits filed as inhibitors | 7.3% of 220,000 active | AID 1030; active = well fitted inhibition curve with a large enough effect, not every such curve was filed as active; inconclusive = small, poorly fitted or top-dose-only effect, or another doubt; inactive = no such curve, though single readings can be large or run the other way;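 also: potency is read from the fitted curve at half-maximal effect; plate controls were no enzyme wells and a reference inhibitor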
IMPase Li inh – IMPase inhibition in cells with lithium potentiation; CHO-M1 cells, IP1 TR-FRET (IP-One), carbachol + lithium; 0.35% of 210,000 active; Potency, µM (titrated, usually from 59.4 µM), inactives show top-dose activity, negative = IMPase inhibition, most hits filed as inhibitors; AID 1457;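 also: IP1 builds up when IMPase is blocked and the TR-FRET signal falls; potency is read from the fitted curve at half-maximal effect; plate controls were basal vehicle for no effect and high inhibitor control for full effect; nearly all actives have a fitted effect of over 50% in size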
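IP1 accumulation measured by competitive TR-FRET in lysed CHO-M1 cells after 30 min compound exposure at 37C, with a small lithium addition to potentiate weak responses. Hill-equation AC50 from ratio and donor-channel data.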
HPGD block – HPGD (human) dehydrogenase inhibition; 4.3% of 150,000 active; Potency, µM, for the others: at the top dose activity change, negative = inhibition, usual class: inhibitors; P15428; purified HPGD, NADH fluorescence kinetic, PGE2 substrate; active = well fitted inhibition curve with a large enough effect, not every such curve was filed as active; inconclusive = small, poorly fitted or top-dose-only effect, or another doubt; inactive = no such curve, though single readings can be large or run the other way; also: potency is read from the fitted curve at half-maximal effect
Target sequence (P15428 whole entry, looked up): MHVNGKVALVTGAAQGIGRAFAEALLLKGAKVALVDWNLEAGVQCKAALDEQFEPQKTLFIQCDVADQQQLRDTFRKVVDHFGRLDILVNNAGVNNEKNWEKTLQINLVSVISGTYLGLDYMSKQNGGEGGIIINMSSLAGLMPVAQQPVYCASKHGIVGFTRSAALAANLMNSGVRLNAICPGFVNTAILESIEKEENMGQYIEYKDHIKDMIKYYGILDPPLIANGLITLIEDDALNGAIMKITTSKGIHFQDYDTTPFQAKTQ
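NADH formation kinetics: reaction with 30 uM PGE2 and 1 mM NAD+ (final), 20 nM enzyme, Tris-HCl pH 8 with Tween 20, after 15 min compound preincubation at room temperature. Fluorescence change, last versus first of five reads.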
IMPase inh – membrane-permeable compound that blocks inositol monophosphatase. 120,000 tested, under 10 active. CHO-M1 cells, IP1 accumulation, HTRF TR-FRET ratio. AID 901. P97697. inhibition (IP1 accumulation), % at 46.1 µM; active = well fitted curve in the direction sought with a large enough effect in the signal ratio, not every such curve was filed as active; inconclusive = small, poorly fitted or top-dose-only effect, or a change in a side signal; inactive = no such curve, though single readings can be large or run the other way; the % refers to the signal ratio;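 also: cells stimulated with carbachol in lithium chloride buffer; plate controls were DMSO basal wells for no effect and reference inhibitor wells for full effect; higher means more IMPase inhibition seen as more IP1 and lower FRET ratio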
Target sequence (P97697 whole entry, looked up): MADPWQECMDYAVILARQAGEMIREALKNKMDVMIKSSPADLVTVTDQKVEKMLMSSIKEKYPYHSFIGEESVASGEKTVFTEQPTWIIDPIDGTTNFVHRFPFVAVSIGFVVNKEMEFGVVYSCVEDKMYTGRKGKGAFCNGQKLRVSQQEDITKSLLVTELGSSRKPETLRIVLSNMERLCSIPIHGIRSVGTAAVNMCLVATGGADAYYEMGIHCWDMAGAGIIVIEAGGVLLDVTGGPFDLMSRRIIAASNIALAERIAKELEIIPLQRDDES
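Cellular IMPase inhibition is scored as a rise in cytosolic IP1, detected by competitive TR-FRET between d2-labelled IP1 and a europium anti-IP1 antibody. M1-expressing CHO cells were stimulated with carbachol for 30 min at 37C, with lithium (50 mM LiCl) present in the buffer.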
PNC assembly inh – perinucleolar compartment assembly inhibition | PC3M PTB-GFP, PNC prevalence imaging, 16 h; stronger effect = lower value | activity change (PNC), negative = inhibition, % at 10 µM | 3.1% of 140,000 active;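 active = readout at or below -70, meaning at least 70% loss of cells showing the perinucleolar compartment, a nuclear body marking cancer cells; inconclusive = readout between -30 and a set limit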;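 also: plate controls were DMSO wells for no effect and camptothecin positive control wells for full effect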
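Read-out is percentage of cells bearing a perinucleolar compartment, from automated 20x imaging of fixed, Hoechst-stained PC3M PTB-GFP cells. Cells were seeded 4 h, then exposed 16 h to compound (23 nl of library stock) in duplicate plates.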
An asterisk follows results filed as active; u = inconclusive; x = no result shown; [ ] = dose if it differs, or a comment. Unless noted, calls follow the shape of the dose curve; as a rule, active = well fitted curve in the direction sought with a large enough effect; inconclusive = small, poorly fitted or top-dose-only effect, or another doubt; inactive = no such curve, though single readings can be large; an effect the other way counts as inactive or inconclusive. Unless noted, % is scaled to controls: 0 for no effect and ±100 for the full control effect.

SMILES	NPSR antagonist	ALDH1A1 block	IMPase Li inh	HPGD block	IMPase inh	PNC assembly inh
COc1ccc(NC(=O)Cn2c(=O)n(CC(=O)NCCc3ccccc3)c(=O)c3ccccc32)cc1	x	x	x	x	-2	x
CN(C)S(=O)(=O)c1ccc(Cl)c(NC(=O)COC(=O)c2ccc(O)cc2)c1	-28%	u	19%	x	x	x
CCCc1[nH]nc2c1C(Cc1ccccc1)C(C#N)=C(N)O2 (stereo not given)	-2%[46.1 µM]	5%	5%[38.3 µM]	-19%	-7	-17
CC(=O)Nc1ccc(S(=O)(=O)NCC2CCC(C(=O)NCc3ccccc3)CC2)cc1 (stereo not given)	11%	-7%	-8%	x	x	x
N[C@H](CCC(=O)N[C@H](CSN=O)C(=O)NCC(=O)O)C(=O)O	x	-12%	9%	11µM*	-9	x
N#Cc1c(NCc2ccccc2)ccnc1NCc1cccnc1	-7%[46.1 µM]	4%	44%[38.3 µM]	13µM*	-8[1.84 µM]	-106*
COc1cccc(C2=NO[C@@H]3C(=O)N(Cc4ccccc4)C(=O)[C@H]23)c1OC	-9%[46.1 µM]	u	-4%[38.3 µM]	u	u	-107*
CCOC(=O)c1cc(C(C)(C)C)oc1CN	6%	3%	5%	5%	16	u
Cc1sc2ncn(-n3c(C)ccc3C)c(=O)c2c1C	-7%[46.1 µM]	-8%	-9%[38.3 µM]	-8%	4	32
O=C(CSc1nnc(-c2ccccc2F)n1CCc1ccccc1)Nc1ccc2[nH]c(=O)[nH]c2c1	8%	u	12%	-3%	x	48
COc1ccccc1CNC(=O)c1cnccn1	-2%[46.1 µM]	-1%	25%[38.3 µM]	-11%	-3	28
N#Cc1ccc(CSc2nc(-c3cccs3)c3c(c2C(=O)O)CCCC3)cc1	x	u	x	18µM*	x	x
COc1cccc(-c2cncnc2NCc2cccs2)c1	x	u	24%	x	x	x
CC(O)CNCCOc1ccccc1-c1ccccc1 (stereo not given)	16%	11µM*	7%	x	x	x
CCOC(=O)c1sc(NC(=O)C2CCCO2)c(C(=O)OCC)c1C (stereo not given)	17%[46.1 µM]	8.9µM*	34%[38.3 µM]	u	-19	19
CCCC1(C(=O)OCC)NC(c2cc(OC)c(OC)c(OC)c2)C2C(=O)N(CC)C(=O)C21 (stereo not given)	6%[46.1 µM]	9%	13%[38.3 µM]	1%	-5	9
CC(OC(=O)c1ccc(Cl)nc1)C(=O)NC(C)(C)C (stereo not given)	5%	6%	3%	x	x	x
CC1CCCCN1C(=O)CSc1nnc(-c2c[nH]c3ccccc23)o1 (stereo not given)	-21%[46.1 µM]	25µM*	9%[38.3 µM]	-18%	u	-26
C=CCOC(=O)/C(=C\c1ccc(OC)cc1)NC(=O)c1ccco1	-8%[46.1 µM]	-5%	9%[38.3 µM]	-8%	0	-1
O=C(Nc1ccccn1)C(=O)Nc1ccccn1	-6%	8%	x	x	x	x
O=S(=O)(/C=C/c1ccccc1)NC1CCCCCC1	-8%	1%	21%	x	x	x
O=C(NCc1ccco1)c1ccc2ccccc2c1	3%[46.1 µM]	1%	22%[38.3 µM]	32µM*	-6[1.84 µM]	u
O=C(NC1CCCc2ccccc21)c1cc(S(=O)(=O)N2CCOCC2)ccc1F (stereo not given)	-8%	u	13%	x	x	x
COc1cccc(C2CC(c3ccccc3)Nc3ncnn32)c1 (stereo not given)	18%[46.1 µM]	7.1µM*	38%[38.3 µM]	-17%	1	u
CCOC(=O)CN(Cc1ccccc1)S(=O)(=O)c1ccc(NC(C)=O)cc1	-15%[46.1 µM]	5.6µM*	-23%[38.3 µM]	-20%	u	u
NS(=O)(=O)c1ccc(CCNC(=O)[C@@H]2CCCN2S(=O)(=O)c2ccccc2F)cc1	-13%[46.1 µM]	-3%	-6%[38.3 µM]	3%	2	-18
Cc1nnc(SCC(=O)Nc2ccc(N3CCOCC3)cc2)n1-c1ccccc1	0%[46.1 µM]	-6%	11%[38.3 µM]	5%	11	4
CC(C)(C)c1ccc(C(=O)N2CCC(=O)N(C(COCc3ccccc3)Cc3ccccc3)CC2)cc1 (stereo not given)	u	u	17%	-29%	x	-115*
COc1cc2c(cc1OC)C(C)N(C(=O)c1ccc(Br)o1)CC2 (stereo not given)	-1%	5%	5%	-8%	x	-6
